Reference: PubChem BioAssay (Tox21)
Where “and” joins values, the source holds several entries; their conditions need not be identical. Equal values may be shown once. Inconclusive results are not listed. Where a structure was tested more than once in an assay, its records may differ in their call. Calls of active or inactive are those of the source. Unless noted, calls follow the shape of the dose curve; as a rule, active = well fitted curve in the direction sought with a large enough effect in the repeat runs; inconclusive = weak or mixed curves; inactive = no such curve, though single readings can be large; an effect the other way counts as inactive or inconclusive.

Assays:
[1] = qHTS assay to identify small molecule antagonists of the constitutive androstane receptor (CAR) signaling pathway - cell viability counter screen (AID 1224837); also: nearly all actives have a fitted effect of over 45% in size
Method in brief: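 Fluorescence from CellTiter-Fluor served as the viability signal. Human hepatoma HepG2 cells stably bearing hCAR and CYP2B6-2.2kb received compound plus CITCO (50 nM final) for 23 hr.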

[2] = biological target: Nuclear receptor subfamily 1 group I member 3 (Homo sapiens) (UniProt Q14994); test: qHTS assay to identify small molecule antagonists of the constitutive androstane receptor (CAR) signaling pathway (AID 1224838);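 also: HepG2 cells stably expressing hCAR with CYP2B6 luciferase reporter stimulated by CITCO; nearly all actives have a fitted effect of over 40% in size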
Method in brief: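 Quantitative HTS in double-stable HepG2-CYP2B6-hCAR cells. After 4 h plating, cells get compound (15 concentrations) and CITCO at 50 nM final, incubate 24 h at 37 C, then ONE-Glo luminescence is read.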

[3] = biological target: Nuclear receptor subfamily 1 group I member 3 (Homo sapiens) (UniProt Q14994); test: qHTS assay to identify small molecule agonists of the constitutive androstane receptor (CAR) signaling pathway (AID 1224839); also: nearly all actives have a fitted effect of over 15% in size; also: potency is read from the fitted curve at half-maximal effect;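 as to activation: HepG2 cells stably carrying human CAR and a CYP2B6 luciferase reporter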
Method in brief: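 In this screen, CAR-driven CYP2B6 promoter activity is measured by luminescence in HepG2-CYP2B6-hCAR cells after 24 h with test compounds and 0.75 uM PK11195 (final concentration).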

[4] = qHTS assay to identify small molecule antagonists of the estrogen related receptor signaling pathway with the pleiotropic PPARgamma coactivator (PGC) from Tox21 10K library - cell viability counter screen (AID 1224840; active = well fitted cell-killing curve with a large enough effect in the repeat runs, not every such curve was filed as active; also: nearly all actives have a fitted effect of over 40% in size)
Method in brief: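 Compounds in DMSO, alongside positive and negative controls, were pinned onto PGC/ERR cells (2,000 per well). Exposure lasted 17.5 hours at 37 C, followed by a 30-minute CellTiter-Fluor incubation and fluorescence reading.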

[5] = qHTS assay to identify small molecule agonists of the hypoxia (HIF-1) signaling pathway - cell viability counter screen (AID 1224844; calls by dose curve; also: nearly all actives have a fitted effect of over 50% in size)
Method in brief: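 Luminescent ATP content (CellTiter-Glo, 30 min, room temperature) served as the viability measure in HRE-bla ME-180 cells exposed to compounds for 17 hrs in low-serum medium (0.5% dialyzed FBS).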

[6] = qHTS assay to identify small molecule agonists of H2AX (AID 1224845; active = well fitted activation curve with a large enough effect in the signal ratio in the repeat runs, not every such curve was filed as active; the % refers to the signal ratio)
Method in brief: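 Wild-type CHO-K1 cells, plated overnight, exposed 3hr at 37C to 15 concentrations (0.76% DMSO final). Lysed, then HTRF anti-pH2AX (S139) cryptate and anti-H2AX-d2 antibodies, 24 hr room temperature; 665/620 nm emission read.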

[7] = qHTS assay to identify small molecule agonists of the hypoxia (HIF-1) signaling pathway (AID 1224846; active = well fitted activation curve with a large enough effect in the signal ratio in the repeat runs, not every such curve was filed as active; the % refers to the signal ratio)
Method in brief: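 Measured by blue/green FRET after loading CCF4-AM: beta-lactamase expressed from a hypoxia response element in ME-180 cells. Test agents were delivered in DMSO and left 17 hrs; cells had been plated 5 hrs earlier in low-serum (0.5% dialyzed FBS) medium.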

[8] = qHTS assay to identify small molecule agonists of H2AX - cell viability counter screen (AID 1224847; calls by dose curve; also: top concentration of the series differs between compounds; nearly all actives have a fitted effect of over 30% in size)
Method in brief: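 Read-out: CellTiter-Glo luminescence, 30 min RT. Cells: wild-type CHO-K1, 1000/well, 10% FBS, plated overnight at 37C. Treatment: 15 concentrations, 3 hr, 37C, 0.76% DMSO.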

[9] = qHTS assay to identify small molecule agonists of the estrogen related receptor (ERR) signaling pathway from Tox21 library (AID 1224849; calls by dose curve; also: nearly all actives have a fitted effect of over 15% in size); conditions: ERR reporter cell line, ONE-Glo luciferase, 18 h
Method in brief: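 We plated ERR reporter cells, waited 6 h, added compounds in DMSO by pin tool and incubated them 18 h at 37 C. ONE-Glo was then added and luminescence read after 30 min.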

[10] = A CellTox Green Cytotoxicity Assay to monitor cytotoxicity in HEK293 cells - 0 hour (AID 1224869); also: nearly all actives have a fitted effect of over 50% in size
Method in brief: (§1)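 Each value comes from one timepoint of a single continuous run in which HEK293 cells with CellTox Green were exposed to compound for up to 40 h at 37 C, dye fluorescence rising with cell death.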

[11] = A CellTox Green Cytotoxicity Assay to monitor cytotoxicity in HEK293 cells - 40 hour (AID 1224871); also: nearly all actives have a fitted effect of over 45% in size; also: potency is read from the fitted curve at half-maximal effect
Method in brief: as §1

[12] = A CellTox Green Cytotoxicity Assay to monitor cytotoxicity in HEK293 cells - 24 hour (AID 1224875); also: nearly all actives have a fitted effect of over 45% in size
Method in brief: as §1

[13] = A CellTox Green Cytotoxicity Assay to monitor cytotoxicity in HepG2 cells - 16 hour (AID 1224876); also: nearly all actives have a fitted effect of over 45% in size; also: potency is read from the fitted curve at half-maximal effect
Method in brief: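 Continuous culture of HepG2 cells with a membrane-impermeant DNA dye; rising fluorescence marks dead cells. Compound exposure lasted up to 40 h at 37 C, with reads every 8 h from 0 h.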

[14] = qHTS RealTime-Glo MT Cell Viability Assay in HepG2 cells - 24 hour (AID 1224867); also: nearly all actives have a fitted effect of over 50% in size
Method in brief: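 Tox21 10K library screened in qHTS format on HepG2 cells carrying RealTime-Glo reagents. Compounds were added after a 5 h preincubation, and the luminescent signal from continuous culture was measured repeatedly during 40 h treatment.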

[15] = qHTS RealTime-Glo MT Cell Viability Assay in HepG2 cells - 40 hour (AID 1224870); also: nearly all actives have a fitted effect of over 50% in size
Method in brief: (§2)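 HepG2 cells (600/well) mixed with RealTime-Glo MT reagent, settled 5 h at 37 C/5% CO2 before compound addition. Nonlytic NanoLuc luminescence from viable-cell prosubstrate reduction read repeatedly during 40 h treatment at 37 C.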

[16] = qHTS RealTime-Glo MT Cell Viability Assay in HEK293 cells - 16 hour (AID 1224872)
Method in brief: (§3)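 Luminescence generated by NanoLuc from substrate produced by living HEK293 cells served as the viability signal. Each value reflects the reading at its stated time point during continuous 40 h compound exposure at 37 C.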

[17] = biological target: Thyrotropin receptor (Homo sapiens) (UniProt P16473); test: qHTS assay to identify small molecule agonists of the thyroid stimulating hormone receptor (TSHR) signaling pathway (AID 1224843; calls by dose curve; also: nearly all actives have a fitted effect of over 45% in size; also: potency is read from the fitted curve at half-maximal effect)
Method in brief: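 Steps: seed 800 TSHR-HEK293 cells per well; add test compound and hold 30 min at ambient temperature; dispense cAMP-d2 then anti-cAMP cryptate; incubate 1 h at ambient; measure fluorescence intensity.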

[18] = qHTS RealTime-Glo MT Cell Viability Assay in HEK293 cells - 32 hour (AID 1224868)
Method in brief: as §3

[19] = qHTS RealTime-Glo MT Cell Viability Assay in HepG2 cells - 8 hour (AID 1224873); also: nearly all actives have a fitted effect of over 55% in size
Method in brief: as §2

[20] = qHTS RealTime-Glo MT Cell Viability Assay in HEK293 cells - 40 hour (AID 1224874); conditions: RealTime-Glo luminescence; max response: stronger effect = lower value; also: nearly all actives have a fitted effect of over 50% in size
Method in brief: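 qHTS format; HEK293 cells with NanoLuc/prosubstrate reagent, 37 C/5% CO2 for 5 h pre-dosing; compounds 23 nL in DMSO; luminescence at each time point reflects viable cells.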
% is scaled to controls: 0 for no effect and ±100 for the full control effect.

Nuclear receptor subfamily 1 group I member 3 (Homo sapiens), sequence (Q14994 whole entry, looked up): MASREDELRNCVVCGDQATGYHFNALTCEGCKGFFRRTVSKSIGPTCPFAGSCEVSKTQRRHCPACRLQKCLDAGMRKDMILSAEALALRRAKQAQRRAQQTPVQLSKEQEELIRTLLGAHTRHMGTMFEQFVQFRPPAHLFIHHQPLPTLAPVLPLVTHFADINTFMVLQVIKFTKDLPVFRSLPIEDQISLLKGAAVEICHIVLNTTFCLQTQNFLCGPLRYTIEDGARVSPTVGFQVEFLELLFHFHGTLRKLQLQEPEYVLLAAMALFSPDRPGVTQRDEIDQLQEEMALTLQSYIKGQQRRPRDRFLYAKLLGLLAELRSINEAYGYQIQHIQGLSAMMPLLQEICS
Thyrotropin receptor (Homo sapiens), sequence (P16473 whole entry, looked up): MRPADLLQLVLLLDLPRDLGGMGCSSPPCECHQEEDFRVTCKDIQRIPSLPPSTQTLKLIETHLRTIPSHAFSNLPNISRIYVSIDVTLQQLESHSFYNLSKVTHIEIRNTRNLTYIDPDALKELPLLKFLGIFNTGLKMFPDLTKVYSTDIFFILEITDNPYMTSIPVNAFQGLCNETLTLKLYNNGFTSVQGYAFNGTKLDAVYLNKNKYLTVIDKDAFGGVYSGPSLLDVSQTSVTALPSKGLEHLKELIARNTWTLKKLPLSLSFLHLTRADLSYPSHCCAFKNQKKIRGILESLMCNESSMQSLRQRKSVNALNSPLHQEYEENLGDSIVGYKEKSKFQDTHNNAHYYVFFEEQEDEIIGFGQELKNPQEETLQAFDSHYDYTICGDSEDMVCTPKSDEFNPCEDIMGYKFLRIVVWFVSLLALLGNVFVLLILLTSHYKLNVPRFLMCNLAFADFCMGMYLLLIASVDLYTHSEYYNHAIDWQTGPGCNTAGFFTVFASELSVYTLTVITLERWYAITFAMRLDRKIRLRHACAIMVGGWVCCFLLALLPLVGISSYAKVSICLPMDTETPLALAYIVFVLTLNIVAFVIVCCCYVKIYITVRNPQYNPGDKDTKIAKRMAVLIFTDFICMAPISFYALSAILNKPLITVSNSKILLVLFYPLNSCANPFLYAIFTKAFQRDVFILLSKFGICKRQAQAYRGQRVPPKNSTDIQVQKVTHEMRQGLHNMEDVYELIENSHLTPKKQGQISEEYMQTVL

OC[C@H]1O[C@@](CO)(O[C@H]2O[C@H](CO)[C@@H](O)[C@H](O)[C@H]2O)[C@@H](O)[C@@H]1O
inactive: Potency [1] | Potency [2] | Potency [3] | Potency [4] | Potency [5] | Potency [6] | outcome [7] | Potency [8] | activity change, positive = activation ([9]; at 92.4 µM (top of the series)) 6.61% and 1.2% | outcome [10] | Potency [11] | Potency [12] | Potency [13]

CCCSc1ccc2nc(NC(=O)OC)[nH]c2c1
inactive: Potency [1] | Potency [2] | Potency [4] | Potency [5] | outcome [7] | Potency [8] | outcome [14] | outcome [10] | outcome [15] | Potency [11] | Potency [16] | Potency [12] | Potency [13]
active: Potency [3] 9.44 µM

O=C(O)CCCC[C@@H]1SC[C@@H]2NC(=O)N[C@@H]21
inactive: Potency [1] | Potency [2] | Potency [3] | Potency [4] | Potency [17] | Potency [5] | Potency [8] | activity change, positive = activation ([9]; at 42.5 µM (top of the series)) 7.51% | activity change, positive = activation ([9]; at 92.4 µM (top of the series)) 9.85% | outcome [14] | Potency [18] | outcome [10] | outcome [15] | Potency [11] | Potency [16] | Potency [12] | Potency [13]

C[Si](O[Si](C)(C)C)O[Si](C)(C)C
inactive: Potency [1] | Potency [2] | Potency [3] | Potency [4] | Potency [17] | Potency [5] | outcome [7] | Potency [8] | outcome [14] | Potency [18] | outcome [10] | outcome [15] | Potency [11] | Potency [16] | outcome [19] | max response [20] 1.67% and 1.77% | Potency [12] | Potency [13]

CCCCCCCCCCCCc1ccccc1
inactive: Potency [1] | Potency [2] | Potency [3] | Potency [4] | Potency [17] | Potency [5] | outcome [7] | Potency [8] | activity change, positive = activation ([9]; at 92.4 µM (top of the series)) 9.43% and 1.83% | outcome [14] | Potency [18] | outcome [10] | outcome [15] | Potency [11] | Potency [16] | outcome [19] | Potency [12] | Potency [13]

CCN(CC)c1ccc(C(=O)c2ccccc2C(=O)O)c(O)c1
active: Potency [3] 61.3 µM and 34.4 µM
inactive: Potency [1] | Potency [2] | Potency [4] | Potency [17] | Potency [5] | Potency [8] | Potency [18] | outcome [10] | outcome [15] | Potency [11] | Potency [16] | outcome [19] | Potency [12] | Potency [13]

C/C=C1/CC2C=CC1C2 (stereo unspecified)
inactive: Potency [1] | Potency [2] | Potency [3] | Potency [4] | Potency [5] | Potency [6] | outcome [7] | Potency [8] | Potency [18] | outcome [10] | outcome [15] | Potency [11] | Potency [16] | outcome [19] | max response [20] 4% and 6.36% | Potency [12] | Potency [13]

CCCCCCOCCO
inactive: Potency [1] | Potency [2] | Potency [3] | Potency [4] | Potency [5] | outcome [7] | Potency [8] | outcome [14] | Potency [18] | outcome [10] | outcome [15] | Potency [11] | Potency [16] | outcome [19] | max response [20] -2.7% and 0.672% | Potency [12] | Potency [13]

CN(C)CCOCCN(C)C
inactive and 43.6 µM (active): Potency [11] | Potency [13]
inactive: Potency [1] | Potency [2] | Potency [3] | Potency [4] | Potency [17] | Potency [5] | outcome [7] | Potency [8] | activity change, positive = activation ([9]; at 92.4 µM (top of the series)) -5.24% and -0.172% | outcome [14] | Potency [18] | outcome [10] | outcome [15] | Potency [16] | max response [20] 0.168% and 5.1%

CCCCCCCCC/C=C/CC1CC(=O)OC1=O (stereo unspecified)
inactive: Potency [1] | Potency [2] | Potency [3] | Potency [4] | Potency [17] | Potency [5] | outcome [7] | Potency [8] | outcome [14] | Potency [18] | outcome [10] | outcome [15] | Potency [11] | Potency [16] | outcome [19] | Potency [12] | Potency [13]

Cc1ccc(N(C)C)cc1
inactive: Potency [1] | Potency [2] | Potency [4] | Potency [17] | Potency [5] | outcome [7] | Potency [8] | outcome [14] | Potency [18] | outcome [10] | outcome [15] | Potency [11] | Potency [16] | outcome [19] | max response [20] 0.353% and -2.55% | Potency [12] | Potency [13]
inactive and 27.3 µM (active): Potency [3]

O=C(O)c1cc(O)c(O)c(O)c1
inactive: Potency [1] | Potency [2] | Potency [3] | Potency [4] | Potency [17] | Potency [5] | outcome [7] | Potency [8] | Potency [18] | outcome [10] | outcome [15] | Potency [11] | Potency [16] | max response [20] -26.7% and 2.18% | Potency [12] | Potency [13]

CC(=O)CC(=O)Nc1ccccc1C
9.8 µM (active) and inactive: Potency [17]
inactive: Potency [1] | Potency [2] | Potency [3] | Potency [4] | Potency [5] | outcome [7] | Potency [8] | activity change, positive = activation ([9]; at 92.4 µM (top of the series)) 1.06% and 1.9% | outcome [14] | Potency [18] | outcome [10] | outcome [15] | Potency [11] | Potency [16] | outcome [19] | max response [20] -0.0445% and -13.2% | Potency [12] | Potency [13]
